# Assay results from the supplement of paper PMC6555819.
# Assays:
# Test in all cases: PBM binding z-score (relative to random genomic background probes); higher = stronger binding; sequences stand for … in GC…GCGATTGACAGCGTAGAATGAAGG
# [1] = test system: FXR:RXRa (NR concentration 270 nM, RXRa partner concentration 90 nM)
# Outline: (§1)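 Binding z-scores were set against random background probes. The data came from custom Agilent 4×180K protein-binding microarrays carrying double-stranded probes with 34-nt variable regions, incubated 1 h with ligand-free nuclear receptor dimers. Partner-specific antibodies detected binding, and scanned fluorescence was regression-normalized.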
# [2] = test system: LXRa:RXRa (NR concentration 270 nM, RXRa partner concentration 90 nM)
# Outline: as §1
# [3] = test system: LXRa homodimer (NR concentration 270 nM)
# Outline: as §1
# [4] = test system: LXRb:RXRa (NR concentration 270 nM, RXRa partner concentration 90 nM)
# Outline: as §1
# [5] = test system: LXRb homodimer (NR concentration 270 nM)
# Outline: as §1
# [6] = test system: PPARa:RXRa (NR concentration 270 nM, RXRa partner concentration 90 nM)
# Outline: as §1
# [7] = test system: PPARg:RXRa (NR concentration 180 nM, RXRa partner concentration 90 nM)
# Outline: as §1
# [8] = test system: PPARg:RXRa 270nM:90nM, anti-RXR (NR concentration 270 nM, RXRa partner concentration 90 nM)
# Outline: as §1
# [9] = test system: PPARg:RXRa 30nM:10nM, anti-RXR (NR concentration 30 nM, RXRa partner concentration 10 nM)
# Outline: as §1
# [10] = test system: PPARg:RXRa 90nM:30nM, anti-RXR (NR concentration 90 nM, RXRa partner concentration 30 nM)
# Outline: as §1
# [11] = test system: PPARg:RXRa DBDmut IVT, anti-RXR (DBD mutation: RXRa K156A/R161A, NR concentration 270 nM, RXRa partner concentration 90 nM)
# Outline: as §1
# [12] = test system: PPARg:RXRa IVT, anti-PPARg (NR concentration 270 nM, RXRa partner concentration 90 nM)
# Outline: as §1
# [13] = test system: PPARg DBDmut:RXRa IVT, anti-PPARg (DBD mutation: PPARg1 K132A/R137A, NR concentration 270 nM, RXRa partner concentration 90 nM)
# Outline: as §1
# [14] = test system: PPARg DBDmut IVT, anti-PPARg (DBD mutation: PPARg1 K132A/R137A, NR concentration 270 nM)
# Outline: as §1
# [15] = test system: PPARg homodimer (NR concentration 180 nM)
# Outline: as §1
# [16] = test system: PXR:RXRa (NR concentration 270 nM, RXRa partner concentration 90 nM)
# Outline: as §1
# [17] = test system: PXR homodimer (NR concentration 270 nM)
# Outline: as §1
# [18] = test system: RARa:RXR (NR concentration 270 nM, RXRa partner concentration 90 nM)
# Outline: as §1
# [19] = test system: RARa homodimer (NR concentration 270 nM)
# Outline: as §1
# [20] = test system: RARb:RXRa (NR concentration 270 nM, RXRa partner concentration 90 nM)
# Outline: as §1
Sequence,PBM binding z-score [1],PBM binding z-score [2],PBM binding z-score [3],PBM binding z-score [4],PBM binding z-score [5],PBM binding z-score [6],PBM binding z-score [7],PBM binding z-score [8],PBM binding z-score [9],PBM binding z-score [10],PBM binding z-score [11],PBM binding z-score [12],PBM binding z-score [13],PBM binding z-score [14],PBM binding z-score [15],PBM binding z-score [16],PBM binding z-score [17],PBM binding z-score [18],PBM binding z-score [19],PBM binding z-score [20]
GCTTACGGGTCATAGGTTATAGCATGAATAGAAT,5.98,4.32,0.326,4.2,0.262,5.87,9.25,7.94,6.8,8.53,3.9,5.19,2.06,1.56,2.24,3.94,0.0944,5.79,0.0988,3.51
GTACCCAGGTGAATAGGTCGTTGATGAGTAGGCG,0.381,0.343,-0.131,0.285,-0.0749,1.59,1.34,1.25,0.309,0.972,1.26,2.42,-0.166,-0.407,0.786,0.279,0.138,1.08,0.238,0.908
TAGCCTAGGTCATTCAGGGGCCAATATAGAAAGC,4.5,4.59,1.12,3.78,1.21,3.97,2.41,2.82,0.793,1.51,1.85,2.85,0.373,1.2,2.49,3.08,0.116,4.05,0.318,3.93
TCATATAGGTAAATGCTAGGTGAAATTCCGATCT,0.456,0.522,-0.0474,0.729,0.187,1.17,0.929,2.31,3.86,3.3,3.98,2.41,0.621,1.13,1.04,0.404,0.241,0.848,1.28,0.363
TAGCCTAGGTCATGCGGGCCAGTCTAGTGTCGGC,3.89,3.03,-0.0115,1.36,-0.0777,3.43,2,2.23,-0.051,0.877,1.3,2.93,0.182,0.146,0.871,1.4,-0.585,2.48,-0.19,3.86
CGAACTAGGTCAGTGACAGGACAGTGAATAGTAA,1.32,0.944,-0.268,0.82,-0.44,3.47,5.73,4.86,1.66,4.11,7.42,7.6,2.57,0.828,0.785,0.605,0.0765,1.03,0.459,3.11
ATATGTAGGTTAGCTGGGGTCATTCTGACTAGGC,4.61,5.75,3.4,4.86,1.32,5.07,5.36,5.24,2.82,4.48,7.04,6.37,3.34,2.13,2.71,6.41,3.72,5.57,1.37,2.88
TCGAGTAGGTTACCAATGGGGCATTCCGCTTTCT,0.135,1.46,-0.855,0.838,-1.11,1.01,-0.123,1.1,1.11,0.974,3.12,2.43,-0.775,-0.0752,-0.326,-0.00662,-1.08,0.186,-1.04,0.81
TAGCCTTGGTCATTGGGCCAGTATAGTACGCATC,-0.646,-0.599,-0.698,-0.456,-0.537,-0.217,0.338,0.117,-0.34,-0.429,-0.486,0.545,-0.509,-0.603,-0.625,-0.515,-0.596,-0.324,-0.586,0.69
GCTTATGGGTCAAAGGTTATAGCATGAATAGAAT,6.45,5.27,0.469,5.46,0.477,6.76,11.9,10.1,10.2,11,7.1,7.2,2.03,2.31,2.17,5.71,0.209,7.4,1.13,4.41
CTACCAAGGTGAACAACGTCGTTGATTACTATTC,0.772,0.327,-0.307,0.812,-0.301,1.29,0.69,0.538,-0.133,0.52,2.88,2.23,0.00253,0.341,-0.432,0.189,-0.322,0.739,0.243,1.68
TCGAGCAGGTTACCAATGGGGCATTCAGCTTTCT,0.00101,1.37,-0.694,0.999,-1,0.887,-0.242,0.245,0.211,0.322,0.467,0.239,-1.51,-1.13,-0.591,0.0251,-0.765,0.475,-1.05,1.07
TAGCCTTGGTCAGATCGGGCCAGTATACGCTATA,-0.504,-0.892,-0.925,-0.995,-0.904,-0.565,-0.0905,-0.29,-0.644,-0.566,-0.7,-0.297,-0.203,-1.18,-1.31,-0.578,-0.538,-0.611,-1.58,0.307
CGTCAAAGTTCAAGGTAACGTCACAGAAAGCAGC,6.25,5.64,2.77,3.46,1.24,4.71,4.58,5.27,2.34,4.03,0.574,2.31,1.5,0.322,2.9,4.33,2.43,3.98,1.32,5.18
GCTTACGGGTCAAAGGTTATAGCTTGAATAGAAT,6.94,5.6,0.366,5.39,0.468,6.66,11.3,9.06,8.76,10.9,4.25,5.72,1.28,1.02,1.88,5.86,0.119,7.89,0.811,4.34
CAAACTAGGTCAAGGTCAAGGTCGGTTTGTGCCA,6.47,5.41,3.72,4.28,0.954,6,9.57,7.87,6.34,8.36,8.6,8.73,2.59,1.56,5.52,5.33,2.34,5.61,2.92,5.2
TCTCGTAGATCAGCAGGTTAAGAAAGCTGGCCAA,-0.53,-0.117,-0.522,0.0597,-1.13,0.428,-0.691,1.22,2.41,2.08,1.33,-0.478,-0.653,-0.513,-0.593,-0.00394,-0.361,0.521,-0.998,-0.0596
TCATATAGGTGAAGGTGAAAGTCGAACGATATGA,0.452,0.703,-0.543,0.713,-0.39,3.24,5.02,5.16,4.73,4.96,6,6.13,1.24,0.938,0.35,0.448,0.0381,1.08,0.38,1.88
TAGCCTAGGTCAGATCGGACCAGTATACGCTATA,1.36,1.26,-0.219,1.03,-0.138,1.99,0.959,0.981,-0.106,0.213,0.812,1.36,0.21,0.399,0.0652,0.377,-0.37,1.48,-0.814,2.85
GCTTACGGGTCAAAGGGTATAGCATGAATAGAAT,6.94,4.45,0.132,4.28,0.557,6.21,9,7.96,7.14,8.29,4.35,5.08,1.19,2.3,2.55,4.16,0.626,5.66,0.592,4.09
CTCGAAAGGTTGGTTGAGGTGAGTATACGGATAA,1.15,0.487,-0.0312,0.38,-0.269,0.843,-0.0296,0.107,0.0087,0.291,-0.057,0.667,-0.538,-0.309,0.774,1.11,0.376,1.09,0.368,1.17
ATACCAAGGTGATCGTGAGGTCGTTGAAACTAAC,2.15,1.49,0.854,1.6,0.171,2.03,0.268,0.273,-0.226,0.172,0.647,1.34,0.138,0.0797,1.05,3.33,1.61,2.57,0.829,1.7
TCGAGCAGGCCAGAGGGTCACTCAAGAGGTACGG,0.628,0.741,-0.581,1.11,-1.33,2.24,1.04,1.6,0.223,1.31,-0.0196,0.342,-0.384,-1.69,0.386,1.76,-0.594,2.13,-0.84,2.19
ACTTATGGGTCAACGAGGTTATAGCACGCGTATA,5.3,4.47,0.915,3.85,0.967,5.33,6.12,5.78,2.91,5.01,6.33,5.8,1.52,2.09,2.41,4.34,1.69,4.3,1.76,3.89
TAGCCTAGGTCATGGGCGAGTATACCACGCGAAC,4.42,3.43,0.0703,2.28,-0.329,4.15,3.46,3.42,0.67,2.09,1.54,3.26,0.096,-0.639,0.74,1.53,-0.407,2.3,-0.782,3.91
CCTACTGGGCCATTCAGAGGTCATTAATCATATG,2.24,3.76,5.48,3.81,0.468,3.74,1.99,2.79,0.44,2.02,4.22,4.37,0.0729,0.0343,2.11,4.17,2.46,3.83,0.0599,2.88
CGTCCAAGATCAAAGGTCAGTGAAGAGATGACGG,3.66,3.73,1.53,3.21,0.413,4.84,5.29,5.82,3.81,5.56,0.235,2.39,0.493,-0.0647,3.36,3.67,0.13,5.06,1.29,4.37
GCATATAGGTAATACTAGGTGAAAGTCCGATTGT,0.715,2.49,0.179,0.49,-0.275,2.06,2.22,2.48,1.09,2.43,4.82,4.2,0.862,0.925,0.614,0.155,0.151,1.1,0.695,0.113
